# D2 PAM-1 – positive allosteric modulators of human D2 dopamine receptor | P14416 | DiscoveRx D2 beta-arrestin cells, luminescence, 90 min; 100% = 57 uM dopamine signal | potentiation, % (no concentration beside the values) | 360,000 tested, 0.23% active; in the data active = potentiation above about 50%; inconclusive = mostly about 30% to 49%
#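 D2 cells co-treated with compound plus 50 nM dopamine (EC20) for 90 min at 37 deg C to detect potentiation. Beta-arrestin recruitment was read as enzyme-fragment luminescence after 1 h at ambient temperature. Full response was set by 57 uM dopamine.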
# D2 antag – antagonists of human D2 dopamine receptor; HEK293 TREx D2 cells, calcium flux, dopamine EC80; inhibition, % at 10 µM; 340,000 tested, 2% active; in the data active = inhibition above about 30%; inactive = below that, where a call was filed; also: 0% is about no effect
#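 Tetracycline-induced HEK293 TREx cells expressing D2 receptor forced-coupled to calcium signalling, loaded with no-wash calcium dye. Compounds added and calcium flux read 180 s, then dopamine added at EC80 and read a further 180 s.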
# D2 ag-1 – agonists of human D2 dopamine receptor. 340,000 tested, 0.53% active. activation, % at 2 µM. HEK293 T-REx D2 cells, calcium flux agonist mode. P14416. AID 485358;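 active = activation over 3 SD above normal in the single-dose calcium agonist read, cut at about 30% in these data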; also: 0% is about no effect
#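 Calcium-flux readout, 1 cycle/sec over 180 s following compound pin transfer, in inducible HEK293 Trex D2 cells (force-coupled); dopamine controls included. Positive calcium responses during this window marked compounds as potential agonists.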
# Anesthetic bind – candidate novel general anesthetic via apoferritin binding; apoferritin/1-aminoanthracene competitive binding, fluorescence; AID 485281; P02791; 350,000 tested, 0.074% active; Potency, µM (highest dose often 77.5 µM), inactives show top-dose activity change, negative = displacement, hits mostly inhibitors; active = well fitted inhibition curve with a large enough effect; inconclusive = small, poorly fitted or top-dose-only effect; inactive = no such curve, though single readings can be large or run the other way; also: potency is read from the fitted curve at half-maximal effect; % is scaled to controls: 0 for no effect and ±100 for the full control effect; nearly all actives have a fitted effect of over 20% in size
# Target sequence (P02791 2-175 limits assumed): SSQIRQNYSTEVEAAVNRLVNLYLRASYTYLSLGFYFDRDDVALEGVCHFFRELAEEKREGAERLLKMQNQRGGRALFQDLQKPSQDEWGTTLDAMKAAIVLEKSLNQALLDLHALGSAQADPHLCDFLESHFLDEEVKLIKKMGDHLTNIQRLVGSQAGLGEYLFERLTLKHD
#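 In PBS, apoferritin at 10 uM is loaded with 1-AMA from a 50% saturated solution. After 10 min of compound exposure at ambient temperature, reduced 535 nm fluorescence indicates probe displacement.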
# D2 ag-2 – agonists of human D2 dopamine receptor (beta-arrestin) | P14416 | 360,000 tested, 0.084% active | activation, % (no concentration beside the values) | AID 624465 | DiscoveRx PathHunter D2 beta-arrestin, luminescence, 90 min; 100% = 57 uM dopamine signal; in the data active = activation above about 40%; inconclusive = between about 15% and that limit
#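 DiscoveRx PathHunter D2 beta-arrestin cells (2,100/well) attached overnight, then compound-stimulated 90 min at 37 C in HBSS/10 mM HEPES/0.1% Tween-20 buffer; beta-galactosidase complementation read by luminescence after 1 h at ambient temperature. Dopamine 57 uM final (EC100) as control.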
# D2 PAM-2 – positive allosteric modulators of human D2 dopamine receptor; potentiation, % at 10 µM; P14416; HEK293 T-REx D2, calcium flux, EC20 dopamine potentiation; AID 485347; 340,000 tested, 0.34% active;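 active = potentiation over 3 SD above the plate norm, cut at about 30% in these data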; also: 0% is about no effect
#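 Tetracycline-induced Hek293 Trex D2 cells, force-coupled to calcium, loaded with no-wash calcium dye. Compound added with 180 s kinetic read for agonism, then EC20 dopamine and a further 180 s read for potentiation.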
# Numbers without * were called inactive; u = inconclusive; x = no result given. Most compounds without a hit are left out; they make up all but 2.5% or so of the library.
SMILES,D2 PAM-1,D2 antag,D2 ag-1,Anesthetic bind,D2 ag-2,D2 PAM-2
COc1ccc(NC(=O)CC2C(=O)N(c3ccc(F)cc3)C(=S)N2NC(=O)c2ccc(Cl)cc2)cc1 (configuration not stated),-4.3,37.4*,-0.5,-1.7%,-6.6,-7.9
O=C(NCCCN1CCN(c2cccc(Cl)c2)CC1)C1(S(=O)(=O)c2ccc(Cl)cc2)CC1,-38.2,34.6*,15.1,u,-0.2,-18.2
Cc1ccc2nc(SCC(=O)N3c4ccccc4CC3C)c(C)cc2c1 (configuration not stated),-26.2,3.1,1.4,-4.5%,-4.0,32.0*
CC1(C)CC(=O)C/C(=N\NC(=O)C2CC2c2ccccc2)C1 (configuration not stated),-0.8,5.6,8.1,-15.1%,-2.2,3.0
CCOC(=O)c1c(C)[nH]c(C(=O)Cn2nnc(-c3ccccc3Cl)n2)c1C,-4.5,21.0,0.2,u,5.0,0.9
Cn1c(=NC(=O)COc2ccccc2)sc2cc(F)cc(F)c21,-6.9,-4.7,0.6,0.9%,-6.4,2.1
O=C1C=C(c2ccc(Cl)cc2)OC2(CCCC2)O1,1.9,14.1,-0.3,-17.4%,-2.6,10.7
Cc1cc(NC(=O)Nc2ccc(F)cc2F)n(C)n1,-9.7,13.3,6.3,-2.7%,-3.9,-4.5
Cc1oc(-c2ccccc2F)nc1CN1CCC(C(=O)NCCC2=CCCCC2)CC1,-7.6,31.8*,5.7,-14.0%,-3.6,2.1
CC1(C)CC(=O)c2c(nc3ccccc3c2N)C1,-9.9,-14.9,1.2,-3.5%,-3.7,7.1
CCCOP(=O)(OCCC)C(Nc1cccc(C(F)(F)F)c1)c1ccc(C)cc1 (configuration not stated),-12.8,0.4,3.4,-1.4%,-0.7,2.7
C=CCc1cc(Cl)ccc1OCCNCCCOC,-15.6,37.1*,1.4,-10.3%,-1.3,-33.5
CCOC(=O)C1CCN(c2ccccc2CN2CCN(c3ccccc3OCC)CC2)CC1,-24.1,61.3*,0.0,-6.8%,-14.5,-18.1
CCOc1cc2[nH]c(=O)n(CCC(=O)NCCc3ccccc3)c(=O)c2cc1OCC,-15.1,2.9,0.9,-5.1%,-1.3,-2.7
CCN(CC)c1ccc2cc(-c3nnc(-c4ccncc4)o3)c(=O)oc2c1,-12.0,66.3*,88.4*,1.9%,-1.2,x
Cc1ccc(OCCCCN2CCc3ccccc3C2)c(C)c1,-8.0,75.9*,1.2,-2.7%,-0.4,-24.7
COC(=O)c1ccc(NC(=O)CSCc2ccccc2C)cc1,-0.9,34.6*,-0.9,-23.5%,0.6,-9.7
CC(=O)N1CCN(S(=O)(=O)c2cccc(C(=O)Nc3nccs3)c2)CC1,-7.3,x,x,-7.1%,-6.8,x
Fc1ccc(CNc2cnccn2)cc1,-3.6,-16.5,0.3,u,-1.2,5.1
CCOC(=O)c1sc2nc(CSc3ccccc3)nc(N3CCCN(C)CC3)c2c1C,-0.6,53.2*,0.1,u,-1.5,-27.0
Cc1oc(-c2cccc(F)c2)nc1CN1CCCCC1CCn1cccn1 (configuration not stated),-7.0,45.2*,1.3,-13.3%,-3.4,-21.4
CCN(CC)CCOC(=O)c1ccc(Cl)cc1,-45.5,-5.2,-0.1,-0.3%,-4.8,5.5
COc1cc(NC(=O)COC(=O)CNC(=O)c2ccc(Cl)cc2)c(C)cc1[N+](=O)[O-],-14.0,-4.8,0.2,-18.0%,-1.8,9.8
CCOC(=O)N1CCN(CC(O)c2ccc3cc[nH]c3c2)CC1 (configuration not stated),-4.2,0.8,1.1,-5.8%,-2.3,-6.0
CCN(CC)CCNC(=O)c1ccc(NC(=O)COc2ccc3c(c2)CCC3)cc1,-4.8,32.3*,0.7,x,-7.5,1.6
CCN(CC)c1ccc2cc(C=O)c(=O)oc2c1,-13.4,-46.5,65.0*,-8.1%,-2.5,-6.0

# Screens: PubChem BioAssay, National Center for Advancing Translational Sciences (NCATS)
